Compound activity from PubChem BioAssay.
Compounds with a hit are over-represented: about 19% of the library has one in this group of screens.
HT1080 IDH1KD tx: qHTS for induction of synthetic lethality in tumor cells producing 2HG: qHTS for the HT-1080-IDH1KD cell line. HT-1080 IDH1 knockdown viability, ATP luminescence, 48 h. Potency, µM (series often up to 46.1 µM), most hits filed as cytotoxic. 2% of 360,000 active
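Cytotoxicity counter-line: IDH1KD HT-1080, 48 h, CellTiter-Glo. Curves classed by r2, magnitude and activity.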
DT40 TDP1 CPT: qHTS for Inhibitors of human tyrosyl-DNA phosphodiesterase 1 (TDP1): qHTS in cells in presence of CPT | chicken DT40 Tdp1-/-;hTDP1 cells + 20 nM CPT, ATP luminescence, 48 h | Potency, µM (titrated, usually from 46.2 µM), usual class: inhibitors | 12% of 420,000 active; note: nearly all actives have a fitted effect of over 55% in size
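Chicken DT40 Tdp1-/- cells complemented with human TDP1, 400 cells/well, exposed to compounds plus 20 nM camptothecin for at least 48 h at 37 C; viability read as ATP content by CellTiter-Glo luminescence.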
IL-1B inflam inh: qHTS for Inhibitors of Inflammasome Signaling: IL-1-beta AlphaLISA Primary Screen | THP-1 LPS/ATP IL-1B secretion, AlphaLISA, 16 h; hits give low values | activity change, % at 57.5 µM | 4.7% of 360,000 active | AID 743279, 2014; in the data active = activity change below about -50%; inconclusive = mostly about -30% to -49%
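Secreted IL-1B measured by AlphaLISA bead assay after 16 h compound exposure of THP-1 cells; compounds (final up to 57.5 uM) added 1 h before LPS (250 ng/mL) and ATP (1.25 mM) stimulation; lower signal means less secretion.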
TDP1 cell noCPT: qHTS for Inhibitors of human tyrosyl-DNA phosphodiesterase 1 (TDP1): qHTS in cells in absence of CPT; 15% of 420,000 active; Potency, µM (doses to about 46.2 µM), most hits filed as inhibitors; DT40 Tdp1-/- hTDP1 cells, no CPT, ATP luminescence, 48 h; note: nearly all actives have a fitted effect of over 55% in size
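Seeded 400 DT40-hTDP1 cells/well (vehicle DMSO, no 20 nM CPT); pinned compounds; ≥48 hr at 37 °C; CellTiter-Glo luminescence as viability measure.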
HT1080NT lethal: qHTS for induction of synthetic lethality in tumor cells producing 2HG: qHTS for the HT-1080-NT fibrosarcoma cell line | HT-1080-NT fibrosarcoma viability, CellTiter-Glo ATP luminescence, 48 h | Potency, µM (series often up to 46.1 µM), actives largely listed as cytotoxic | 1.6% of 360,000 active | AID 686970, 2013;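 note: NT is the 2HG producing partner of a matched IDH1 knockdown line; nearly all actives have a fitted effect of over 55% in size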
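HT-1080-NT fibrosarcoma cells (2HG-overproducing), 750 cells/well in RPMI with 5% FBS, dosed after 2 h and incubated 48 h at 37C. CellTiter-Glo luminescence normalized to DMSO and no-cell wells; concentration-response curves fitted and classed.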
Each line names hits and unclear results; the compound was inactive in the other large screens. Unless noted, calls come from the whole dose curve; as a rule, active = well fitted curve in the direction sought with a large enough effect; inconclusive = small, poorly fitted or top-dose-only effect, or another doubt; inactive = no such curve, though single readings can be large; an effect the other way counts as inactive or inconclusive.

CCOC(=O)C(c1ccccc1)C(Nc1ccc(F)cc1)c1ccccn1 (stereo not given)	DT40 TDP1 CPT inconclusive, TDP1 cell noCPT 18.4µM
COc1ccc(C(=O)NCC(c2cccnc2)N2CCN(c3ccccc3OC)CC2)cc1OC (stereo not given)	DT40 TDP1 CPT 21µM, TDP1 cell noCPT inconclusive
Cc1cccc(C(C(=O)NC2CCCC2)N(C(=O)c2csnn2)C2CCCC2)c1 (stereo not given)	DT40 TDP1 CPT inconclusive
N#C/C(=N\Nc1cc(Cl)cc(Cl)c1)c1nnc2n1CCCCC2	DT40 TDP1 CPT inconclusive, TDP1 cell noCPT inconclusive
COC(=O)C[C@@H]1CC[C@H](NC(=O)Nc2ccc(OC)cc2)[C@@H](CO)O1	IL-1B inflam inh -57
COc1ccc(C(=O)NCCc2nc3ccccc3[nH]2)cc1	none (no result: HT1080 IDH1KD tx, IL-1B inflam inh, HT1080NT lethal)
COc1ccc(OCC(=O)NC2CCCc3ccccc32)cc1 (stereo not given)	IL-1B inflam inh -87, TDP1 cell noCPT inconclusive
COc1ccc(C2CC(C(F)(F)F)n3nc(C(=O)NCc4c(C)nn(C)c4C)c(Cl)c3N2)cc1 (stereo not given)	DT40 TDP1 CPT 1.3µM, TDP1 cell noCPT 5.2µM, HT1080NT lethal inconclusive
Cc1ccc(C(=O)Nc2cccc(C(F)(F)F)c2)cc1NC(=O)c1csc(-c2ccncc2)n1	DT40 TDP1 CPT 6.51µM, TDP1 cell noCPT 4.11µM
CCC/C=C/c1ccc(CN2C(CC(C)C)C(=O)N(Cc3cn(CC4CCCCC4)nn3)CCS2(=O)=O)cc1 (stereo not given)	DT40 TDP1 CPT inconclusive, TDP1 cell noCPT 23.1µM, HT1080NT lethal inconclusive
Cc1cc(F)ccc1NCC(=O)Nc1ccccc1Br	TDP1 cell noCPT inconclusive
COc1ccccc1C(NC(=O)C1CCN(CCOc2ccc3ccccc3c2)CC1)c1ccccn1 (stereo not given)	HT1080 IDH1KD tx 18.4µM, DT40 TDP1 CPT 14.6µM, IL-1B inflam inh inconclusive, TDP1 cell noCPT 14.6µM, HT1080NT lethal 18.4µM
CC1CN(CC(O)COc2ccc(C#N)cc2)CCN1CC(O)COc1ccc(C#N)cc1 (stereo not given)	DT40 TDP1 CPT 20.6µM, TDP1 cell noCPT 23.1µM
NC(N)=NC(=O)c1nc(Cl)c(N2CCCCCC2)nc1N	HT1080 IDH1KD tx inconclusive, DT40 TDP1 CPT 7.1µM, IL-1B inflam inh inconclusive, TDP1 cell noCPT 7.1µM, HT1080NT lethal inconclusive
CC(=O)N1c2ccc(S(=O)(=O)N3CCCC3C(=O)Nc3cccc(F)c3)cc2CC1C (stereo not given)	DT40 TDP1 CPT 16µM, TDP1 cell noCPT inconclusive
Cc1ccc(CNc2nc(Cl)c(C#N)s2)cc1	none
CCCCCc1nnc(NC(=O)c2cccc(S(=O)(=O)N3CCOCC3)c2)s1	none
COc1ccc2sc(NCc3ccccc3)nc2c1	none
COC(=O)c1sccc1-n1cccc1C(=O)C(=O)N1CC(C)OC(C)C1 (stereo not given)	HT1080NT lethal inconclusive
Fc1ccccc1-c1nnc2ccc3ccccc3n12	TDP1 cell noCPT inconclusive
Cc1cc(=O)oc2cc(NC(=O)c3cccc(S(=O)(=O)N(C)C)c3)ccc12	HT1080NT lethal inconclusive
Cc1cc(C)c2[nH]c(O)c(N=NC(=S)NCC3CCCO3)c2c1 (stereo not given)	DT40 TDP1 CPT 6.51µM, TDP1 cell noCPT 6.51µM
CC(C)CC(=O)Nc1cc([N+](=O)[O-])ccc1Cl	none
CCOC(=O)c1[nH]c2ccc(OC)cc2c1NC(=S)N1CCN(c2ccccc2OC)CC1	HT1080 IDH1KD tx 13µM, DT40 TDP1 CPT 5.2µM, TDP1 cell noCPT 8.2µM, HT1080NT lethal inconclusive
O=C(c1ccccn1)N(Cc1ccco1)C1(C(=O)Nc2ccc(Br)cc2)CCCCC1	DT40 TDP1 CPT 16µM, TDP1 cell noCPT 23µM
CCCc1c(O)nc(SC2CC(=O)N(c3ccc(C)c(Cl)c3)C2=O)[nH]c1=O (stereo not given)	none
COCCCN(C(=O)Cc1ccc(S(=O)(=O)N2CCOCC2)s1)c1c(N)n(Cc2ccccc2)c(=O)[nH]c1=O	none
COc1cc2c(cc1NC(=O)Nc1ccc(F)cc1)oc1ccccc12	TDP1 cell noCPT inconclusive
COc1ccc(CCN2CC(C(=O)NCCc3ccccc3C)CCC2=O)cc1 (stereo not given)	DT40 TDP1 CPT inconclusive
CCc1ccc(NC(=O)C(=O)NCC(c2cccnc2)N2CCN(C)CC2)cc1 (stereo not given)	TDP1 cell noCPT inconclusive (no result: HT1080 IDH1KD tx, IL-1B inflam inh, HT1080NT lethal)
COc1ccccc1/C=C(/C(=O)OCC(=O)N(C)Cc1ccccc1)c1ccccc1	DT40 TDP1 CPT inconclusive, TDP1 cell noCPT 13µM
COc1ccc(-n2ncc3c2CC(C)(C)CC3NC(=O)CN2CCOC2=O)cc1 (stereo not given)	TDP1 cell noCPT inconclusive, HT1080NT lethal inconclusive
Nc1[nH]n2c(=O)cc(-c3ccccc3)nc2c1N=Nc1ccccc1	HT1080 IDH1KD tx inconclusive, DT40 TDP1 CPT 3.3µM, TDP1 cell noCPT 5.2µM, HT1080NT lethal inconclusive
COc1ccc(NC(=O)CSc2nccn2Cc2ccco2)cc1	TDP1 cell noCPT inconclusive
COc1cccc(CCN2C(=O)CCC3=C2CCC3=O)c1	HT1080NT lethal inconclusive
COc1ccc(C(CNC(=O)c2cccc(S(=O)(=O)Nc3ccc(F)cc3)c2)N2CCCC2)cc1 (stereo not given)	DT40 TDP1 CPT inconclusive, TDP1 cell noCPT inconclusive
CCOC(=O)c1c(NC(=O)C2c3ccccc3Oc3ccccc32)sc(C)c1C	DT40 TDP1 CPT inconclusive, TDP1 cell noCPT 21µM (no result: HT1080 IDH1KD tx, IL-1B inflam inh, HT1080NT lethal)
Clc1ccc(-c2noc3c2-c2nc(Cc4cccc5ccccc45)sc2CC3)cc1	none
CC(C)(C)C(=O)N1CCN(c2ccc(NC(=O)c3ccc4c(c3)OCCO4)cc2)CC1	DT40 TDP1 CPT inconclusive, IL-1B inflam inh -77, TDP1 cell noCPT inconclusive
Cc1ccc(CNS(=O)(=O)c2c(C)[nH]c(C)c2C(=O)N2CCCC2)cc1	none
O=S1(=O)CC(N2CCN(CCO)CC2)CN1Cc1ccccc1 (stereo not given)	none
CN(CCOc1ccccc1)CC(=O)Nc1ccc(Br)cc1F	HT1080 IDH1KD tx inconclusive, DT40 TDP1 CPT inconclusive, TDP1 cell noCPT 16µM, HT1080NT lethal inconclusive
COC(=O)c1ccc(C2C(C(=O)c3cc4ccccc4o3)=C(O)C(=O)N2c2cc(C)on2)cc1 (stereo not given)	none
O=C1C(Nc2ccccc2)=C(N2CCCCC2)C(=O)c2ccccc21	HT1080 IDH1KD tx inconclusive, DT40 TDP1 CPT 18.4µM, TDP1 cell noCPT 9.2µM, HT1080NT lethal inconclusive
CON(C)C(=O)CCN(C(=O)OC(C)(C)C)c1ccccc1	none
Cc1cc(C)c(NC(=O)Cn2nnc(-c3nc(-c4ccccc4)no3)c2N)c(C)c1	none (no result: HT1080 IDH1KD tx, IL-1B inflam inh, HT1080NT lethal)
